# Experimental data published in the supplement of paper PMC7184167.
# Counter-ions that a name gives are not always drawn.
# Tested on: replication-induced senescent mouse newborn dermal fibroblasts (NBF)
# Test: relative cell viability of senescent cells (fraction); higher = less killing of senescent cells
# Conditions: 1 µM; 3 days
# Experimental: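 Replication-induced senescent newborn mouse skin fibroblasts (NBFs) in 24-well plates were treated with a Selleck FDA-approved drug library at 1 µM for 3 days.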
row,Compound,relative cell viability
1,CO/N=C(\C(=O)N[C@@H]1C(=O)N2C(C(=O)OCOC(=O)C(C)(C)C)=C(/C=C\c3scnc3C)CS[C@H]12)c1csc(N)n1 [Cefditoren Pivoxil],0.949
2,CC(=O)O[C@H]1C[C@@H]2CC[C@@H]3[C@H](CC[C@@]4(C)[C@H]3C[C@H]([N+]3(C)CCCCC3)[C@@H]4OC(C)=O)[C@@]2(C)C[C@@H]1N1CCCCC1 [Vecuronium Bromide],1.08
3,Cc1cn(-c2cc(NC(=O)c3ccc(C)c(Nc4nccc(-c5cccnc5)n4)c3)cc(C(F)(F)F)c2)cn1 [Nilotinib (AMN-107)],0.044
4,CCCC(CCC)C(=O)O [Divalproex Sodium],1.11
5,CN(C)CCc1c[nH]c2ccc(Cn3cncn3)cc12 [Rizatriptan Benzoate],1.09
6,O=C(c1ccccc1)c1ccc2n1CCC2C(=O)O (stereo not given) [Ketorolac],0.977
7,NS(=O)(=O)c1cc2c(cc1Cl)NCNS2(=O)=O [Hydrochlorothiazide],1.07
8,CC(C)(C)C(=O)OCOP(=O)(COCCn1cnc2c(N)ncnc21)OCOC(=O)C(C)(C)C [Adefovir Dipivoxil],0.924
9,C[C@@H]1CN(c2c(F)c(N)c3c(=O)c(C(=O)O)cn(C4CC4)c3c2F)C[C@H](C)N1 [Sparfloxacin],0.71
10,CCn1cc(C(=O)O)c(=O)c2cc(F)c(N3CCN(C)CC3)cc21 [Pefloxacin Mesylate],0.993
11,CNC(=O)c1cc(Oc2ccc(NC(=O)Nc3ccc(Cl)c(C(F)(F)F)c3)cc2)ccn1 [Sorafenib Tosylate],0.528
12,Cc1ccc(NC(=O)C2(c3ccc4c(c3)OC(F)(F)O4)CC2)nc1-c1cccc(C(=O)O)c1 [VX-809 (Lumacaftor)],0.838
13,O=C(Nc1cccc2c(=O)cc(-c3nnn[nH]3)oc12)c1ccc(OCCCCc2ccccc2)cc1 [Pranlukast],1.01
14,CCCCc1nc2cc(/C=C/C(=O)NO)ccc2n1CCN(CC)CC [Pracinostat (SB939)],1.01
15,CC1(C)O[C@@H]2C[C@H]3[C@@H]4CCC5=CC(=O)C=C[C@]5(C)[C@H]4[C@@H](O)C[C@]3(C)[C@]2(C(=O)CO)O1 [Desonide],1.14
16,COc1cc(C(=O)NS(=O)(=O)c2ccccc2C)ccc1Cc1cn(C)c2ccc(NC(=O)OC3CCCC3)cc12 [Zafirlukast],0.957
17,COCC[n+]1c2c(n(Cc3cnccn3)c1C)C(=O)c1ccccc1C2=O [YM155 (Sepantronium Bromide)],0.187
18,CC(=O)[C@H]1CC[C@H]2[C@@H]3CCC4=CC(=O)CC[C@]4(C)[C@H]3CC[C@]12C [Progesterone],0.968
19,NCCCCCC(=O)O [(6-)ε-Aminocaproic acid],0.983
20,C[C@H](Cc1cc2c(c(C(N)=O)c1)N(CCCO)CC2)NCCOc1ccccc1OCC(F)(F)F [Silodosin],0.806

row,Compound,relative cell viability
1,CC1(C)O[C@@H]2C[C@H]3[C@@H]4CCC5=CC(=O)C=C[C@]5(C)[C@@]4(F)[C@@H](O)C[C@]3(C)[C@]2(C(=O)CO)O1 [Triamcinolone Acetonide],1.02
2,Oc1c(Cl)cc(Cl)c2cccnc12 [Chloroxine],0.982
3,CNC(=O)c1ccc2cc([C@@]3(O)CCn4cncc43)ccc2c1 [TAK-700 (Orteronel)],0.282
4,NS(=O)(=O)Cc1noc2ccccc12 [Zonisamide],1.11
5,COc1ccc2cc([C@H](C)C(=O)O)ccc2c1 [Naproxen Sodium],0.686
6,Nc1nc(Cl)nc2c1ncn2[C@H]1C[C@H](O)[C@@H](CO)O1 [Cladribine],0.924
7,Cc1ccc(Nc2nccc(N(C)c3ccc4c(C)n(C)nc4c3)n2)cc1S(N)(=O)=O,1.05
8,NCCCC(O)(P(=O)(O)O)P(=O)(O)O [Alendronate sodium trihydrate],0.251
9,CCOc1ccccc1OCCN[C@H](C)Cc1ccc(OC)c(S(N)(=O)=O)c1 [Tamsulosin hydrochloride],1.1
10,CNC(=O)c1cc(Oc2ccc(NC(=O)Nc3ccc(Cl)c(C(F)(F)F)c3)c(F)c2)ccn1 [Regorafenib (BAY 73-4506)],0.958
11,CC1(C)CCC(c2ccc(Cl)cc2)=C(CN2CCN(c3ccc(C(=O)NS(=O)(=O)c4ccc(N[C@H](CCN5CCOCC5)CSc5ccccc5)c(S(=O)(=O)C(F)(F)F)c4)cc3)CC2)C1 [Navitoclax (ABT-263)],1.04
12,Cn1c(=O)c2[nH]cnc2n(C)c1=O [Aminophylline],0.98
13,Cn1c(=O)c2c(ncn2CC(O)CO)n(C)c1=O (stereo not given) [Dyphylline],0.335
14,CCCc1cc(C(N)=S)ccn1 [Protionamide],1.02
15,COc1cc(Nc2nc3ccccc3nc2NS(=O)(=O)c2ccc(NC(=O)c3ccc(C)c(OC)c3)cc2)cc(OC)c1,0.969
16,"CN1CCN(c2ccc3nc(-c4c(N)c5c(F)cccc5[nH]c4=O)[nH]c3c2)CC1 [Dovitinib (TKI-258, CHIR-258)]",0.589
17,NC(=O)N1c2ccccc2C=Cc2ccccc21 [Carbamazepine],0.859
18,CN(C)CCOC(c1ccccc1)c1ccccc1 [Diphenhydramine HCl],1.14
19,C#C[C@]1(O)CC[C@H]2[C@@H]3CCc4cc(O)ccc4[C@H]3CC[C@@]21C [Ethinyl Estradiol],0.86
20,C=C1/C(=C\C=C2/CCC[C@]3(C)[C@@H]([C@H](C)CCCC(C)C)CC[C@@H]23)C[C@@H](O)C[C@@H]1O [Alfacalcidol],0.249
